One may read the inhibition as the drop in the measured response relative to a control, in per cent.

Among all 64,000 compounds or so, about 55 (0.09%) were called active. Not all results are given here. Values without a mark were called inactive. The rule behind the calls is not given here.

Alkaline phosphatase, tissue-nonspecific isozyme (Homo sapiens), sequence (P05186 whole entry, looked up): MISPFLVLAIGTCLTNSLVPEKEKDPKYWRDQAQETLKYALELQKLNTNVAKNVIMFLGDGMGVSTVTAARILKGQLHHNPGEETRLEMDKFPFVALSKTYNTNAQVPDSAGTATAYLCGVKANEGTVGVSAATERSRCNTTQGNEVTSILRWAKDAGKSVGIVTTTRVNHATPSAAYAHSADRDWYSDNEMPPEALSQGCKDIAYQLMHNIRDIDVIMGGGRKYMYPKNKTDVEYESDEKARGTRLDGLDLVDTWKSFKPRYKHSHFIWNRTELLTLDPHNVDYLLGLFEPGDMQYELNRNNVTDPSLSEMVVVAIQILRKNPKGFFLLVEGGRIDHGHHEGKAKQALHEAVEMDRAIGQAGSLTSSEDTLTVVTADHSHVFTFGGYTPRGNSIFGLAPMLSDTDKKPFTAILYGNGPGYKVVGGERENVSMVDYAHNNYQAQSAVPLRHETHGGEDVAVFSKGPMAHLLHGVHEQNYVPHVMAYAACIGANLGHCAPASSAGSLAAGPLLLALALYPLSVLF

The assay addresses Alkaline phosphatase, tissue-nonspecific isozyme (Homo sapiens) (UniProt P05186). Kind of assay: human TNAP enzyme inhibitors, biochemical, luminescent (AID 518).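 Note: plate controls were vehicle for no effect and reference inhibitor for full effect.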 Conditions: purified TNAP enzyme, luminescent substrate readout; at 20 µM; stronger effect = higher value.
As to `CCN1C(=O)OC2(CCCCC2)C1(C)O` (stereo not drawn), the inhibition is 13%. In the case of `O=C(NCCN1CCOCC1)c1cc2ccccc2o1`, the inhibition was 9.4%.

On to `Cc1cc2c(c(Sc3ccccc3)n1)C(=O)OC2`, for which the inhibition was 7.5%. For the compound `O=C(N1CCOCC1)N1CCN(CC(O)COc2ccc3ccccc3c2)CC1` (stereo not drawn), the inhibition is 16.3%. Take `Cn1c2ccccc2c2nnc(SCN3C(=O)c4ccccc4C3=O)nc21`: the inhibition is 8.4%.

Turning to `Cc1cc(C(=O)OCC(=O)Nc2nc(-c3ccccc3)cs2)c(C)o1`, the inhibition was 1.4%. In the case of `O=c1c2ccccc2nc2n1CCCS2` it was 4.5%; in that of `COc1cc2[nH]c3c(N4CCN(c5ccc(Cl)cc5)CC4)ncnc3c2cc1OC`, 5.3%; in that of `O=C(CCC(=O)c1ccc(F)cc1)OC1CCOC1=O` (stereo not drawn), 6.6%.

For `COc1ccccc1N1CCN(C(=O)CSc2ccc3c(C)cc(C)nc3n2)CC1`, the inhibition was 10.2%. Consider `Oc1ccccc1Oc1ncc(Br)c(N2CCOCC2)n1`, for which the inhibition is -1.3%. In the case of `COc1ccccc1-c1nc(SCC(=O)O)n[nH]1`, the inhibition was 4.7%. In the case of `C/C(N)=C(/C#N)C(=O)CSc1ncnc2ccccc12`, the inhibition is 5.5%. In the case of `Cc1nc2sc(C(c3cccc(F)c3)N3CCCC(C)C3)c(O)n2n1` (stereo not drawn) it was 5.8%; in that of `COc1ccc(OC)c2c1CCC2=O`, 8.1%; in that of `CN(CCCNC(=O)C1CCC(=O)N1Cc1ccc(F)cc1)c1ccccc1` (stereo not drawn), 1.1%. Consider `Cc1cc(C(=O)NCCN2CCN(c3cccc(Cl)c3)CC2)n(-c2ccccc2)n1`, for which the inhibition was 10.8%. Turning to `CCc1c(C)[nH]c2ccc(C)cc2c1=O`, the inhibition is 7.8%.

On to `CCCCn1c(NCCN(C)C)nc2c1c(=O)[nH]c(=O)n2C`, for which the inhibition is -1%.

In the case of `O=C(CSc1oc(-c2ccccc2)nc1S(=O)(=O)c1ccc(F)cc1)NCC1CCCO1` (stereo not drawn), the inhibition was 1.7%.

With `O=C(COc1ccc(S(=O)(=O)N2CCOCC2)cc1)Nc1ccc2c(c1)OCCO2`, the inhibition is -6.1%. Consider `C=CCN1C(=O)C(O)(CC(=O)c2ccccc2)c2ccccc21` (stereo not drawn), for which the inhibition is 7.7%. Take `CN(C)c1oc(-c2ccc(OCc3ccc(Cl)cc3)cc2)nc1C#N`: the inhibition is 5.2%. In the case of `O=C(c1ccc(CNS(=O)(=O)c2cccc(C(F)(F)F)c2)cc1)N1CCOCC1` it was 19.5%; in that of `CCn1cnc2sc(C(=O)N3CCN(Cc4ccc5c(c4)OCO5)CC3)c(C)c2c1=O`, 0.3%; in that of `c1ccc(N2CCN(C3CCSC3)CC2)cc1` (stereo not drawn), 13.5%.

For `COCCNc1ncnc2nc[nH]c12`, the inhibition is 8.7%. Regarding `CCOCCCNC(=O)C(c1ccc(C)cc1)N1CCOCC1` (stereo not drawn), the inhibition was -1%.

Consider `CS(=O)(=O)N(CC(=O)NCc1ccc2c(c1)OCO2)c1ccc(Cl)cc1`, for which the inhibition is 6.8%. With `CCOc1ccc(CNc2ccc3c(c2)ncn3C)cc1`, the inhibition is 16.9%. On to `Cc1nccn1CCC(=O)O`, for which the inhibition was 5.3%. Take `CCc1ccccc1N1C(=O)C2CC(C)=C(C)CC2C1=O` (stereo not drawn): the inhibition was 5.3%. As for `Cc1cc(C(=O)NC(C)c2ccncc2)cs1` (stereo not drawn), the inhibition was 3.5%.

Turning to `Cc1ccc(S(=O)(=O)Cn2nnnc2C(c2ccc(F)cc2)N2CCCCC2)cc1` (stereo not drawn), the inhibition was 3.5%. In the case of `CCCCCC(=O)N1CCN(CCN=CC2=C(O)CC(c3ccco3)CC2=O)CC1` (stereo not drawn), the inhibition was 8%. In the case of `O=C(NCCN1CCOCC1)C1CCN(c2nc3ccccc3o2)CC1` it was 7.3%. In the case of `CCCc1ccc(S(=O)(=O)NCCc2ccncc2)cc1`, the inhibition was 10.5%. With `CCc1ccc2[nH]c(=O)c(C(c3nnnn3CC3CCCO3)N3CCCc4ccccc43)cc2c1` (stereo not drawn), the inhibition is 19.5%. To `COc1cc(C2C3CN(C)CC=C3C(C#N)=C(N)C2(C#N)C#N)ccc1OC(C)C` (stereo not drawn) belongs -0.1%; to `CC1c2nc3ccccc3n2C(CC(=O)NCc2ccccn2)C(=O)N1Cc1ccccc1` (stereo not drawn), 12.3%; to `Cc1onc(-c2c(F)cccc2Cl)c1C(=O)Nc1cccc2nsnc12`, 13.1%. To `COc1cc(C)nc(OCCNC(=O)COc2ccc(Cl)cc2Cl)n1` belongs 13.3%; to `COc1ccc(CNS(=O)(=O)c2ccc(C3CNC(=O)C3)cc2)cc1` (stereo not drawn), 8.2%. In the case of `O=C(CSc1nnc2scc(-c3ccccc3)n12)N1CCCc2ccccc21` it was 5.3%; in that of `C=CCOc1ccccc1C1C2=C(CC(C)(C)CC2=O)Nc2c1c(=O)n(C)c(=O)n2C` (stereo not drawn), 4.4%. With `COC(=O)N(C)CCCC1(C)C(=O)N(C)c2ccc(O)cc21` (stereo not drawn), the inhibition is 8.6%. As to `c1ccc(CSc2nncn2-c2ccccn2)cc1`, the inhibition is 17.8%. In the case of `Cc1ccnc(NS(=O)(=O)c2cccs2)c1`, the inhibition is 14.5%. In the case of `CCCc1noc2c1C(c1ccoc1)C(C#N)=C(N)N2` (stereo not drawn) it was 15.5%. On to `CCN(CC)CCCN1C(=O)C(=O)/C(=C(/O)c2ccc3c(c2)OCCO3)C1c1ccc(C)o1` (stereo not drawn), for which the inhibition is 6.3%.

For `c1ccc(CCc2nn3c(Cn4cnc5ccccc54)nnc3s2)cc1`, the inhibition is 10.8%. In the case of `CCn1c2ccccc2c2nnc(SCC(=O)c3ccccc3)nc21`, the inhibition was 14.3%. With `CC(C)(CNS(=O)(=O)c1ccc(F)cc1)CNS(=O)(=O)c1ccc(F)cc1`, the inhibition is 10.8%.

On to `COc1ccc(CN(Cc2cc3cc4c(cc3[nH]c2=O)OCO4)C(=O)NC2CCCCC2)cc1`, for which the inhibition is 6.8%. In the case of `O=C(NCc1ccco1)C(c1ccco1)N(CCc1ccccc1)C(=O)Cn1nnc2ccccc21` (stereo not drawn) it was 12.6%; in that of `Cc1ccc(N2C(=O)C3C(C2=O)C(C(=O)c2ccc(Cl)cc2)N2CCCC32)cc1` (stereo not drawn), 12%. As to `CCOC(=O)c1cccnc1SCC(=O)N(C)c1ccccc1`, the inhibition is -1.1%. In the case of `O=C(Nc1c(Cl)cc(Cl)cc1C(=O)NCC1CCCO1)c1ccco1` (stereo not drawn) it was 5.4%; in that of `COC(=O)c1nc(NC(=O)C(C)C)n[nH]1`, 5.3%. Take `COc1ccc2c(=O)c3c(=O)n(Cc4ccco4)c(-c4ccc(C)cc4)nc3oc2c1`: the inhibition was 9.7%. In the case of `Cc1ccc(OCCn2c(=O)cnc3ccccc32)cc1` it was 3.3%; in that of `CC1CCN(S(=O)(=O)c2cccc(C(=O)Nc3ccccn3)c2)CC1`, 24.3%. Take `CCN1C(=O)C(Cc2nc3ccccc3c(=O)n2C)c2ccccc21` (stereo not drawn): the inhibition was 10.6%. On to `COCc1[nH]nc2c1C(c1ccc(OC)c(OC)c1)C(C#N)=C(N)O2` (stereo not drawn), for which the inhibition was 7.1%.

In the case of `COCc1[nH]nc2c1C(c1ccc(OC)cc1)C(C#N)=C(N)O2` (stereo not drawn), the inhibition was 16.1%.

With `COc1ccccc1C1C2C(=O)N(c3ccccc3)C(=O)C2ON1c1ccccc1` (stereo not drawn), the inhibition was -0.2%. Take `O=c1[nH]c(-c2ccccc2O)nc2c1CCCC2`: the inhibition is 8.8%.

Regarding `Cc1ccc(NC(=O)c2cc(-c3ccco3)on2)cc1`, the inhibition is 8.1%. In the case of `O=C(CN1CCC(n2nnc3cc(F)ccc32)CC1)Nc1ccccc1N1CCOCC1` it was 6.7%; in that of `COc1ccc(S(=O)(=O)Nc2cc(Cl)ccc2OC)cc1`, 14.2%; in that of `O=c1cc(-c2ccccc2)nc2nc(COc3ccccc3)[nH]n12`, 1.9%. Take `O=C(NCc1ccccc1)c1cc(=O)nc2sc(-c3ccccc3)nn12`: the inhibition was 9.8%. Turning to `CCn1c(CNC(=O)c2cccs2)nnc1SCC(=O)NCCc1ccccc1`, the inhibition was 14%. As to `C=CCN1C(=O)CS/C1=N/c1nccs1`, the inhibition was 8.1%. Turning to `O=C1c2ccccc2C(=O)N1c1n[nH]c(CCc2ccccc2)n1`, the inhibition was 22.8%.

With `O=C1C2C3C=CC(C3)C2C(=O)N1c1n[nH]c(CCc2ccccc2)n1` (stereo not drawn), the inhibition was 36.8%. As for `Cc1ccc(NC(=O)Cn2cnc3c(=O)n(C)c(=O)n(C)c32)c(C)c1`, the inhibition was 3.9%. Consider `CN(C)c1[nH]c(=O)c(C#N)c2c1CCN2Cc1ccccc1`, for which the inhibition was 11.1%. In the case of `CCOc1ccc(C2C(C#N)=C(N)Oc3nc[nH]c(=O)c32)cc1OC` (stereo not drawn) it was 4.4%; in that of `O=C(CC(Nc1ccccc1)C(=O)O)c1ccccc1` (stereo not drawn), 15.2%.

Take `CCOc1ccc(OCC)c(NS(=O)(=O)c2ccc3c(c2)n(C)c(=O)c(=O)n3C)c1`: the inhibition was 0.5%. `CCOc1ccc(CC(=O)Nc2c(C(N)=O)oc3ccccc23)cc1OCC`: the inhibition is 5.9%. `CCN(CC)C(=O)c1c[nH]c2ccc(S(=O)(=O)Nc3cc(C)cc(C)c3)cc2c1=O`: the inhibition is 5.8%. Take `CS(=O)(=O)N(CC(=O)NC1CCCCC1)c1cccc(Cl)c1`: the inhibition is 6.8%.

As to `COc1cccc(C(=O)Nc2ccccc2N2CCCC2)c1`, the inhibition was 9.9%.

Consider `O=C(Cn1cc2c(n1)CCCCC2)NCc1ccccc1`, for which the inhibition was 9.1%.

In the case of `Cc1ccc(NC2CC(=O)N(c3ccc(N4CCCCC4)cc3)C2=O)cc1` (stereo not drawn), the inhibition was 6.6%. To `COc1ccc(CC(=O)Nc2cccc(-c3nnc(-c4ccccc4)o3)c2)cc1OC` belongs 6.4%. To `O=C(Nc1ccccc1)NC1(C(=O)NCc2ccc3c(c2)OCO3)CCCCC1` belongs -0.2%.

As for `COc1cc(C2c3c(oc4c(C)cc(C)cc4c3=O)C(=O)N2Cc2cccnc2)cc(OC)c1OC` (stereo not drawn), the inhibition was 4.1%. For `Cc1ccc(-c2nc(CS(=O)CC(=O)NCc3ccccn3)c(C)o2)cc1` (stereo not drawn), the inhibition is -7.5%. In the case of `CN(C)/C=N/c1nc2ccc3c(c2s1)CCCC3`, the inhibition is 12.3%. To `COc1ccc(N2CCN(CC(=O)Nc3cc4c(cc3C(C)=O)OCO4)CC2)cc1` belongs 3.8%; to `CSc1ccccc1C(=O)NCc1ccc2c(c1)OCO2`, 7.3%. In the case of `O=C(Nc1ccccc1)N(C1=NCCCCS1)c1ccccc1` it was 8.3%. Turning to `C=C(C)Cn1c(SCC(=O)O)nnc1-c1ccc(C(C)(C)C)cc1`, the inhibition is 10.6%. In the case of `Nc1c(S(=O)(=O)c2cccc(Cl)c2)c2nc3ccccc3nc2n1/N=C/c1ccc(O)c(O)c1` it was 11.3%; in that of `CSC1=C(C#N)C(c2cccs2)CC(=O)N1C` (stereo not drawn), 10.5%.

For the origin of these results see PubChem BioAssay AID518 (Sanford-Burnham Center for Chemical Genomics, 2006).
